# Test results published in PubChem BioAssay (EPA / NIEHS).
# Results filed as inconclusive are left out. Calls of active or inactive are those of the source. Rule for the calls: active = hit-call score of the fitted dose curve at least 0.9, where 1 is the maximum; inconclusive = response in the unintended direction; inactive = score below 0.9.
# Biological target: human CYP2C9, CYP2C9 (gene 1559) (UniProt P11712)
# Assay: NVS_ADME_hCYP2C9: NovaScreen (NVS) CYP450-related Enzyme Activity (ADME) Assay for human CYP2C9 (AID 2283108)
# Outline: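 Cell-free assay of recombinant human CYP2C9 produced in Sf9 cells, with enzyme activity read by fluorescence intensity 0.75 h after compound addition. Loss of signal versus an acetonitrile negative control indicates inhibition. Primary screen used 10 uM in duplicate; actives were retested in concentration series.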
# Chain of human CYP2C9, CYP2C9 (gene 1559) (P11712 whole entry, looked up): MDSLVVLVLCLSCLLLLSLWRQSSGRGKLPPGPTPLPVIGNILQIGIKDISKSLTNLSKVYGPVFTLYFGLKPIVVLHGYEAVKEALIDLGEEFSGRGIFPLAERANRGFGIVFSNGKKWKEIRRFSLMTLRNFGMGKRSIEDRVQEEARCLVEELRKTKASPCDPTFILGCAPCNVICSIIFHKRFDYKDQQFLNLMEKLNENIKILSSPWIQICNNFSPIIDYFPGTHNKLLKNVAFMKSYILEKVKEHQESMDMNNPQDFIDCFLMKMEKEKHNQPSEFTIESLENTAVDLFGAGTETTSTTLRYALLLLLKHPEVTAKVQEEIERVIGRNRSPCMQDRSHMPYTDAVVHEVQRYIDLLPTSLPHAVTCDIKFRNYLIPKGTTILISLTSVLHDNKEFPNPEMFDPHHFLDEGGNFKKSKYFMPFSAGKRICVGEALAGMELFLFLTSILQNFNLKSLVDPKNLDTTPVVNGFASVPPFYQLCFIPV
Structure (SMILES),outcome,AC50
CC(C)OC(=O)C(C)(C)Oc1ccc(C(=O)c2ccc(Cl)cc2)cc1,inactive,–
O=C(NS(=O)(=O)/C=C/c1cccs1)c1ccc(F)cc1Br,–,4.11 µM (active)
O=C(N[C@@H](c1ccccc1)[C@@H]1CCCCN1)c1cccc(C(F)(F)F)c1Cl,–,3.27 µM (active)
Cc1c(C)c2c(c(C)c1O)CCC(C)(COc1ccc(CC3SC(=O)NC3=O)cc1)O2 (centres undefined),inactive,–
CCC(C)N(C)C(=O)c1cc2ccccc2c(-c2ccccc2Cl)n1 (centres undefined),–,4.2 µM (active)
CSc1ccc(Oc2ccc(S(N)(=O)=O)cc2CN(C)C)cc1C,–,4.84 µM (active)
O=C1OC(c2ccc(O)cc2)(c2ccc(O)cc2)c2ccccc21,–,6.81 µM (active)
CCN(CC)CCOc1ccc(C(=C(Cl)c2ccccc2)c2ccccc2)cc1,–,6.93 µM (active)
CCCCCCC(CCCCCCCCCCC(=O)OCC(COC(C)=O)OC(C)=O)OC(C)=O (centres undefined),–,1.41 µM (active)
S=c1[nH]c2ccccc2s1,–,7.33 µM (active)
CCc1cc(C2=C(C(=O)O)N(c3ccccc3C(F)(F)F)S(=O)(=O)c3ccccc32)cc2c1OCO2,inactive,–
CCCCc1nc2cccnc2n1Cc1ccc(-c2ccccc2-c2nnn[nH]2)cc1,–,2.96 µM (active)
CCCCC(CC)COP(=O)(OCC(CC)CCCC)OCC(CC)CCCC (centres undefined),inactive,–
CC(=O)OC1CC(C)OC(C)O1 (centres undefined),–,4.37 µM (active)
Cc1ccc(-c2cc(C(F)(F)F)nn2-c2ccc(S(N)(=O)=O)cc2)cc1,–,6 µM (active)

# Biological target: Cytochrome P450 3A4 (Homo sapiens) (UniProt P08684)
# Assay: NVS_ADME_hCYP3A4: NovaScreen (NVS) CYP450-related Enzyme Activity (ADME) Assay for human CYP3A4 (AID 2283110)
# Outline: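 Activity is derived from decreased fluorescence intensity relative to acetonitrile, measured 0.33 hour after dosing insect-cell-expressed CYP3A4 in a cell-free format. Screening used 10 uM in duplicate before concentration-response follow-up.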
# Chain of Cytochrome P450 3A4 (Homo sapiens) (P08684 whole entry, looked up): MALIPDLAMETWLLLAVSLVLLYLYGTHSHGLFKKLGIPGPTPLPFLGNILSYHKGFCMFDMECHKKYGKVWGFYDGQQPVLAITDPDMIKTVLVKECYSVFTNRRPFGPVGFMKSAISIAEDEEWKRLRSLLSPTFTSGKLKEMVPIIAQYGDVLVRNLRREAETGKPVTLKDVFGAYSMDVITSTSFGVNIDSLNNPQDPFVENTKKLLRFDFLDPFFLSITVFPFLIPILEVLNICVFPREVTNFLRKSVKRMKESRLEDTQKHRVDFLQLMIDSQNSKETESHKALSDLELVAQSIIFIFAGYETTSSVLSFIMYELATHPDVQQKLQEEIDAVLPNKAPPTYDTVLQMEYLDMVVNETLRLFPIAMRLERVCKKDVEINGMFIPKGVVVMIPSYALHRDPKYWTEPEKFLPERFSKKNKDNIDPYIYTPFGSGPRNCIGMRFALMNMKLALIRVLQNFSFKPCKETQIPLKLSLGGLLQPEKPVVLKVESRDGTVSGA
Structure (SMILES),outcome,AC50
O=C(N[C@@H](c1ccccc1)[C@@H]1CCCCN1)c1cccc(C(F)(F)F)c1Cl,inactive,–
CCc1cc(C2=C(C(=O)O)N(c3ccccc3C(F)(F)F)S(=O)(=O)c3ccccc32)cc2c1OCO2,–,4.98 µM (active)
CN(C)C(=O)NC1(c2ccccc2)CCN(CC[C@@]2(c3ccc(F)c(F)c3)CN(C(=O)c3ccccc3)CCO2)CC1,–,5.63 µM (active)
CC1(C)C(=O)NC(=O)N1CO,inactive,–
CC(=O)OCC(COC(C)=O)OC(C)=O,inactive,–

# Biological target: Cytochrome P450 2C19 (Homo sapiens) (UniProt P33261)
# Assay: NVS_ADME_hCYP2C19: NovaScreen (NVS) CYP450-related Enzyme Activity (ADME) Assay for human CYP2C19 (AID 2283113);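 for AC50: potency for inhibition seen as loss of fluorescent signal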
# Outline: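 Biochemical CYP2C19 inhibition screen: insect-cell recombinant protein plus fluorescent substrate, 1 h, fluorescence intensity. Acetonitrile defined baseline activity. Single 10 uM concentration in duplicate, with concentration-response follow-up for actives.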
Structure (SMILES),outcome,AC50
CCCCCCCCCC[N+](C)(C)[O-],inactive,–
CC(C)OC(=O)C(C)(C)Oc1ccc(C(=O)c2ccc(Cl)cc2)cc1,–,4.67 µM (active)
O=C(N[C@@H](c1ccccc1)[C@@H]1CCCCN1)c1cccc(C(F)(F)F)c1Cl,inactive,–
Cc1cc(SC2=C(O)C[C@@](CCc3ccc(N)cc3)(C(C)C)OC2=O)c(C(C)(C)C)cc1CO,–,7.64 µM (active)
CSc1ccc(Oc2ccc(S(N)(=O)=O)cc2CN(C)C)cc1C,–,4.05 µM (active)
O=C1OC(c2ccc(O)cc2)(c2ccc(O)cc2)c2ccccc21,–,0.586 µM (active)
CCCCCCCCCCCCCCCCO,–,12.6 µM (active)
CC(COCC(C)OC(=O)c1ccccc1)OC(=O)c1ccccc1 (centres undefined),–,2.27 µM (active)
CCN(CC)CCOc1ccc(C(=C(Cl)c2ccccc2)c2ccccc2)cc1,–,2.68 µM (active) [middle of 4 runs]
Cc1cc(Cc2ccc(N)c(C)c2)ccc1N,–,7.05 µM (active)
CC(C)(O)c1ccc(CNC(=O)c2cccnc2Oc2ccc(F)cc2)cc1,–,4.26 µM (active)
CC(=O)CC(c1ccccc1)c1c(O)c2ccccc2oc1=O (centres undefined),inactive,–
S=c1[nH]c2ccccc2s1,–,1.92 µM (active)
CCc1cc(C2=C(C(=O)O)N(c3ccccc3C(F)(F)F)S(=O)(=O)c3ccccc32)cc2c1OCO2,–,15.8 µM (active)
CC(C)c1cccc(C(C)C)c1,–,10 µM (active)
CCCCC(CC)COP(=O)(OCC(CC)CCCC)OCC(CC)CCCC (centres undefined),inactive,–
CN(C)C(=O)NC1(c2ccccc2)CCN(CC[C@@]2(c3ccc(F)c(F)c3)CN(C(=O)c3ccccc3)CCO2)CC1,inactive,–
CC(=O)OC1CC(C)OC(C)O1 (centres undefined),–,15.1 µM (active)
COC(=O)[C@H]1[C@H]2C[C@@H]3c4[nH]c5cc(OC)ccc5c4CCN3C[C@H]2C[C@@H](OC(=O)c2cc(OC)c(OC)c(OC)c2)[C@@H]1OC,–,7.91 µM (active)
